Here are results for 55 compounds from PubChem BioAssay (Tox21).

This test concerns the target Beta-2 adrenergic receptor (Homo sapiens) (UniProt P07550). The test is described as follows: Adrenergic beta2 receptor (ADRB2) small molecule agonists, cell-based qHTS assay (AID 1963593).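 Further: CHO cells stably overexpressing human ADRB2.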 The procedure, abridged:
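CHO cells stably over-expressing ADRB2 were plated overnight at 37C, then dosed with compounds plus a stimulation mix containing 100uM IBMX and 25uM Ro-20-1724 for 0.5hr at room temperature. cAMP was measured by HTRF competition, 1hr.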
On the technique in general: In qHTS, concentration-response curves come from the screen itself.

Molecules are shown by their SMILES. Inconclusive results are not listed. A call without a number means that no potency is given here. Values without a mark were called inactive. Active and inactive are the calls of the source. The call rests on the fitted dose curve.

Chain of Beta-2 adrenergic receptor (Homo sapiens) (P07550 whole entry, looked up): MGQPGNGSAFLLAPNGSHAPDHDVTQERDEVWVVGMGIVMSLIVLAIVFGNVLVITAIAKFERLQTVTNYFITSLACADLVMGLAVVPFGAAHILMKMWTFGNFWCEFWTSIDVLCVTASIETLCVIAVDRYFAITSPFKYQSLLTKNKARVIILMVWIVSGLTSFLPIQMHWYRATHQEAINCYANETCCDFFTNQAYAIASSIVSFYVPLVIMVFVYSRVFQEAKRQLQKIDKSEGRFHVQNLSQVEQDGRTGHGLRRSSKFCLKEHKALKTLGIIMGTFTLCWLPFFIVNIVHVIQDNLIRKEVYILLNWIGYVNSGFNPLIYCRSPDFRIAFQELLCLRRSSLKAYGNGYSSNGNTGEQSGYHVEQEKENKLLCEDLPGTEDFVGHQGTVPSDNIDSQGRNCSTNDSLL

Consider `N[C@H]1C(O)O[C@H](CO)[C@@H](O)[C@@H]1O` (stereo not given in full), for which the Potency result was “inactive”.
On to `C[C@H]1C[C@H](O)c2ccsc2S1(=O)=O`, for which the Potency result was “inactive”.
Same read-out and setting: to `COC(=O)CC(C(C)=O)C(=O)OC` (stereo not given) belongs “inactive”.
For `O=C1C(O)=C(O)C(=O)C(O)=C1O`, the Potency entry is “inactive”.
On to `OCC(O)CN1CCN(c2ccccc2)CC1` (stereo not given), for which the Potency result is “inactive”.
Still for that read-out and setting: the entry for `C[n+]1ccn(Cc2ccccc2)c1` is “inactive”; for `COCC(O)CO` (stereo not given) it is “inactive”.
In the case of `CCCCCC(=O)CC`, the Potency entry is “inactive”.
In the case of `CCOC(=O)c1cc(=O)c2c(OCC(COc3cccc4oc(C(=O)OCC)cc(=O)c34)OC(=O)[C@@H](N)CCCCN)cccc2o1`, the Potency result was “inactive”.
Take `CCC(C)CO` (stereo not given): the Potency entry was “inactive”.
Take `CC(=O)OCCN(CCOC(C)=O)c1ccc(N=Nc2ccc([N+](=O)[O-])cc2C#N)cc1`: the Potency result is “inactive”.
As for `O=C(c1ccc(Cl)cc1)c1ccc(Cl)cc1`, the Potency entry was “inactive”.
On to `O=c1oc2c(O)c(O)cc3c(=O)oc4c(O)c(O)cc1c4c23`, for which the activation was -28.3% [at 19 µM].
Consider `Oc1cc(O)c2c(c1)O[C@H](c1ccc(O)c(O)c1)[C@H](O)C2`, for which the Potency result was “inactive”.
On the same count and under the same terms, to `N#Cc1ccc(C2CCCc3cncn32)cc1` (stereo not given) belongs “inactive”.
For `CCCCCCCCCCCCCCCCBr`, the activation was -6.98% [at 19 µM].
For `CCOc1ccc(N)c([N+](=O)[O-])c1`, the Potency entry is “inactive”.
For the compound `CCCC[C@H]1CN(CC2CCOCC2)C(=O)OC12CCN(C1(C)CCN(C(=O)c3c(C)ncnc3C)CC1)CC2`, the Potency result is “inactive”.
As for `CC(=O)CC(N)=O`, the Potency result is “inactive”.
For `NC/C=C/C(=O)O`, the Potency entry was “inactive”.
On to `CCCSSCCC`, for which the Potency entry was “inactive”.
As to `COc1ccc(C(=O)NCc2ccc(OCCN(C)C)cc2)cc1OC`, the Potency entry was “inactive”.
On to `C=C(C)C(=O)OC(C)C`, for which the Potency entry is “inactive”.
Turning to `CC(=O)OCC(=O)Nc1cc(C#N)cc(NC(=O)COC(C)=O)c1Cl`, the Potency entry is “inactive”.
Regarding `CCCCOC(=O)[C@H](C)O`, the Potency result was “inactive”.
Still for that read-out and setting: the entry for `OC[C@H]1O[C@H](O[C@H]2O[C@H](CO)[C@@H](O)[C@H](O)[C@H]2O)[C@H](O)[C@@H](O)[C@@H]1O` is “inactive”; for `C/C(=C1\CCOC(=O)S1)N(C=O)Cc1cnc(C)nc1N` it is “inactive”; for `C/C(=C(\CCO)SS/C(CCO)=C(\C)N(C=O)Cc1cnc(C)nc1N)N(C=O)Cc1cnc(C)nc1N` it is “inactive”.
As for `CCC(N)(CO)CO`, the Potency entry is “inactive”.
Regarding `CCC(C)C1CCCCC1=O` (stereo not given), the Potency result was “inactive”.
As to `N=C(N)c1ccc2cc(OC(=O)c3ccc(N=C(N)N)cc3)ccc2c1`, the Potency result is “inactive”.
With `CCOC(=O)c1c(C)n(C)c2ccc(O)cc12`, the Potency entry was “inactive”.
Still for that read-out and setting: to `CCCc1ccc(N)cc1` belongs “inactive”; to `CCCCC(CC)COC(=O)CCCCCCCC(=O)OCC(CC)CCCC` (stereo not given), “inactive”; to `CC/C=C\C#N`, “inactive”.
As to `CCC(C)NC(N)=O` (stereo not given), the Potency entry is “inactive”.
`CC1CCC(C(C)(C)O)CC1` (stereo not given): the Potency result is “inactive”.
Same read-out and setting: the entry for `CC(=O)OCC1=C(C(=O)O)N2C(=O)[C@@H](NC(=O)Cc3cccs3)[C@H]2SC1` is “inactive”; for `C=CC(=O)CC` it is “inactive”.
On the same count and under the same terms, the entry for `CC(C)(c1ccccc1)c1ccc(Nc2ccc(C(C)(C)c3ccccc3)cc2)cc1` is “inactive”; for `O=C1NCCN1CCO` it is “inactive”; for `C[N+](C)(C)CC[N+]1(C)Cc2c(Cl)c(Cl)c(Cl)c(Cl)c2C1` it is “inactive”.
Turning to `CCC(O)CO` (stereo not given), the Potency result was “inactive”.
On the same count and under the same terms, the entry for `OCC1CCC(CO)CC1` (stereo not given) is “inactive”; for `CCCCCCOC(=O)c1ccccc1O` it is “inactive”.
For `CC(C)C(=O)OCCOc1ccccc1`, the Potency result was “inactive”.
Consider `N[C@H](C(=O)O)c1ccc(O)cc1`, for which the activation is 19.3% [at 19 µM].
As for `CC[N+](C)(C)c1cccc(O)c1`, the Potency entry is “inactive”.
Regarding `CCCCC(C)C(=O)O` (stereo not given), the Potency entry was “inactive”.
For `c1ccc2c(c1)CCc1ccccc1N2`, the Potency entry was “inactive”.
Take `Cc1cccc(N)n1`: the Potency entry is “inactive”.
Take `Nc1ccc(N=Nc2ccccc2)c(N)n1`: the Potency entry is “inactive”.
Consider `FC(F)(F)C(F)(F)C(F)(F)C(F)(F)C(F)(F)C(F)(F)CCI`, for which the Potency entry was “inactive”.
Turning to `CC1=CC(=O)c2ccccc2C1=O`, the Potency result is “inactive”.
On the same count and under the same terms, the entry for `CCCCCCCCCCCC(=O)OC[C@@H](O)[C@H]1OC[C@H](OCCO)[C@H]1OCCO` is “inactive”.
